Results filed as inconclusive are left out. Activity calls are given as the source filed them. Unless noted, calls follow the shape of the dose curve; as a rule, active = well fitted curve in either direction with a large enough effect (not every such curve was filed as active); inconclusive = small, poorly fitted or top-dose-only effect, or another doubt; inactive = flat fitted curve, though single readings scatter.
Tests used:
[1] = AP1 Signaling Pathway (AID 357); details: ME-180 (cervical carcinoma) AP-1-bla reporter, EGF-induced, beta-lactamase ratio, 5 h; at 17.2 µM (top of the series) unless noted; also: % is scaled to controls: 0 for no effect and ±100 for the full control effect
How it was run: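 Titration-series screen for positive or negative modulators of EC50 EGF-induced signaling in ME-180 cells carrying an AP-1-driven beta-lactamase reporter. After 5 hours at 37 degrees Celsius, CCF4 460nm/530nm emission ratio gave %Activity; AC50 values derived.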

[2] = NFAT Signaling Pathway (AID 444); details: Jurkat NFAT-bla M1, carbachol, beta-lactamase ratio, 5 h; at 17.2 µM (top of the series) unless noted;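 also: carbachol stimulus at about its EC50 of 1 µM final; % is scaled to controls: 0 for no effect and ±100 for the full control effect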
How it was run: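 Jurkat cells carrying an NFAT-driven β-lactamase reporter and co-transfected muscarinic M1 receptor were treated with compound plus carbachol (1 uM final, an EC50 level) for 5 h at 37 °C. CCF4 loading followed for 1 h at RT; 460/530 nm ratio gave %activity.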

[3] = Stat Signaling Pathway (AID 446);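 also: ME-180 cervical cancer cells given 40 pM IL-6 alongside compound; SIE-controlled beta-lactamase reporter measured as 460/530 nm FRET emission ratio; % is scaled to controls: 0 for no effect and ±100 for the full control effect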
How it was run: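 Normalization used AC90 stimulation (300 pM IL-6) and AC90 inhibition (125 nM pan-JAK inhibitor at 40 pM IL-6). The underlying signal is SIE-driven beta-lactamase in ME-180 cells after 5 h IL-6 exposure with compound.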

[4] = target: Glucocorticoid receptor (Homo sapiens) (UniProt P04150); assay: GR-GFP Redistribution (AID 450;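 active = compounds whose dose series gives a full or clear partial fitted curve of increased nuclear translocation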; also: potency is read from the fitted curve at half-maximal effect); details: U2OS GR-GFP nuclear translocation, laser cytometry, 2 h
[5] = target: Glucocorticoid receptor (Homo sapiens) (UniProt P04150); assay: GR-EFC Redistribution (AID 451; calls by dose curve; also: potency is read from the fitted curve at half-maximal effect); details: CHO-K1 GR-EFC translocation, beta-gal luminescence, 2 h
How it was run: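 CHO-K1 cells stably expressing nuclear-localized β-gal enzyme acceptor and GR fused C-terminally to the enzyme donor fragment; ligand-driven nuclear translocation restores β-gal by complementation. Compounds titrated up to 46 uM final, 2 h at 37 °C; luminescence read.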

[6] = target: Mitogen-activated protein kinase 10 (Mus musculus) (UniProt Q61831); assay: JNK3 AlphaScreen Assay (AID 530);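 also: kinase came from lysate of stimulated human HepG2 cells; signal reports phosphorylation of biotinylated GST-cJun 1-79 at Ser73 with 10 µM ATP; % is scaled to controls: 0 for no effect and ±100 for the full control effect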
How it was run: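 Biotinylated GST-cJun(1-79) served as substrate for JNK3 in HepG2 lysates stimulated with IL-1beta and TNF-alpha. ATP was 10 uM final, pH 7.6. Ser73 phosphorylation was quantified by AlphaScreen (680 nm excitation).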

[7] = target: 3',5'-cyclic-AMP phosphodiesterase 4B (Homo sapiens) (UniProt Q07343); assay: qHTS Assay for Inhibitors of PDE-IV (AID 607; active = well fitted activation curve with a large enough effect in the main read-out, with a control signal flat, not every such curve was filed as active; also: % of control where 0% means no effect)
How it was run: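 HEK293 ACTOne cells with CNG channel (1000/well), endogenous PDE4; membrane potential dye, compounds up to 22.9 uM final. Fluorescence Ex 535/Em 590; RO 20-1724 (100 uM final) as reference.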

[8] = target: Guanine nucleotide-binding protein G(i) subunit alpha-1 (Homo sapiens) (UniProt P63096); assay: qHTS Assay for Inhibitors of RGS12 GoLoco Motif Activity (Green Fluorophore) (AID 879; active = well fitted curve in the direction sought with a large enough effect; an effect the other way counts as inactive or inconclusive;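 also: 0% = labeled peptide with Gαi1 and full inhibition = labeled peptide alone without protein; negative values mean loss of peptide binding seen as reduced polarization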)
How it was run: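 A drop in FITC polarization marked displacement of the FITC-tagged RGS12 GoLoco peptide (10 nM) from Gαi1 (50 nM). Compounds were incubated 10 min at room temperature in Tris pH 7.5 buffer containing 150 mM NaCl, 0.1 mM GDP and 0.05% NP40; unlabeled peptide titration served as control.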

[9] = qHTS Assay for Identification of Small Molecule Agonists for Thrombopoietin (TPO) Signaling Pathway (AID 917; active = well fitted curve in the direction sought with a large enough effect; an effect the other way counts as inactive or inconclusive; also: % is scaled to controls: 0 for no effect and ±100 for the full control effect)
How it was run: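 Stimulation at the TPO EC50 (26 pM final) was used to detect activators. Ba/F3 mouse cells bearing human TPO receptor and a luciferase reporter under the Glycoprotein IIb promoter were exposed to compounds for 24 hrs at 37 C.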

[10] = target: Muscarinic acetylcholine receptor M1 (Rattus norvegicus) (UniProt P08482); assay: qHTS Assay for Antagonists of Acetylcholine Muscarinic M1 Receptor: Kinetic Measurement of Intracellular Calcium Response (AID 943; active = well fitted curve in the direction sought with a large enough effect; an effect the other way counts as inactive or inconclusive; also: nearly all actives have a fitted effect of over 75% in size; also: potency is read from the fitted curve at half-maximal effect;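 as to activity change, negative = inhibition: Fluo-4 calcium signal as peak divided by basal fluorescence over 4 min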)
How it was run: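 Quantitative HTS in CHO-M1 (rat receptor) cells: 10 min compound exposure ahead of 100 nM carbachol, Fluo-4 fluorescence followed 4 min, value expressed as peak-to-basal ratio.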

[11] = target: Muscarinic acetylcholine receptor M1 (Rattus norvegicus) (UniProt P08482); assay: qHTS Assay for Antagonists of Acetylcholine Muscarinic M1 Receptor: Measurement of IP-One Response (AID 944; active = well fitted curve in the direction sought with a large enough effect; an effect the other way counts as inactive or inconclusive; also: nearly all actives have a fitted effect of over 75% in size)
How it was run: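 Antagonism was measured as loss of carbachol-driven (EC80) IP1 accumulation in CHO cells carrying rat M1, using a homogeneous IP-One TR-FRET kit read at 620 and 665 nm.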

[12] = target: Pyruvate kinase PKM (Homo sapiens) (UniProt P14618); assay: qHTS Assay for Activators of Human Muscle Pyruvate Kinase (AID 954; active = well fitted curve in the direction sought with a large enough effect, not every such curve was filed as active;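 also: 0% = uninhibited enzyme and -100% = no enzyme or full thiadiazolimine inhibition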)
How it was run: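 Compound pinned into substrate mix (0.5 mM PEP, 0.1 mM ADP), then 0.1 nM PKM2 added; 1 h, RT. Stop/detection luciferase reagent added, luminescence read. Normalized to no-inhibition and no-enzyme or reference-inhibitor controls.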

[13] = target: Alpha-galactosidase (Coffea arabica) (UniProt Q42656); assay: Counterscreen for Glucocerebrosidase Inhibitors: qHTS Assay for Coffee Bean alpha-Galactosidase at pH 4.5 (AID 957; active = well fitted curve in the direction sought with a large enough effect; an effect the other way counts as inactive or inconclusive;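 also: plate controls were enzyme alone for no effect and no enzyme for full effect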)
How it was run: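 Quantitative HTS of compounds (0.7 nM to 77 uM) against coffee bean alpha-galactosidase at pH 4.5, measuring 4-methylumbelliferone fluorescence released from 80 uM substrate.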

[14] = target: Alpha-galactosidase A (Homo sapiens) (UniProt P06280); assay: Counterscreen for Glucocerebrosidase Inhibitors: qHTS Assay for Human alpha-Galactosidase at pH 4.5 (AID 992; active = well fitted curve in the direction sought with a large enough effect; an effect the other way counts as inactive or inconclusive; also: 0% is about no effect)
How it was run: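 Steps: enzyme (2 nM final), then compound across 0.7 nM to 77 uM, then 80 uM fluorogenic galactopyranoside substrate; incubate 20 min at room temperature; quench at pH 10; measure fluorescence at 365/440 nm.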

[15] = target: Alpha-galactosidase (Coffea arabica) (UniProt Q42656); assay: Counterscreen for Glucocerebrosidase Inhibitors: qHTS Assay for Coffee Bean alpha-Galactosidase at pH 5.9 (AID 998; active = well fitted curve in the direction sought with a large enough effect; an effect the other way counts as inactive or inconclusive;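 also: plate controls were uninhibited enzyme for no effect and no-enzyme basal signal for full effect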)
How it was run: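 In 50 mM citric acid pH 5.9 with 0.005% Tween-20, coffee bean enzyme hydrolyses 80 uM 4-MU alpha-D-galactopyranoside over 20 min at RT. Activity is normalized to controls; AC50 comes from Hill-modelled concentration-response data.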

[16] = qHTS Assay for Identification of Small Molecule Antagonists for NFkB Signaling Pathway (AID 895; active = well fitted inhibition curve with a large enough effect in the signal ratio, with a control signal flat, not every such curve was filed as active; the % refers to the signal ratio; also: % is scaled to controls: 0 for no effect and ±100 for the full control effect)
How it was run: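 NFkB-bla ME-180 cervical carcinoma cells with beta-lactamase reporter under NFkB response element; compounds added, then TNF alpha at 10 pM final (EC50), 5 h at 37 C. LiveBLAzer substrate 2 h, room temperature; emission 460/530 nm at 405 nm excitation.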

Sequence of Glucocorticoid receptor (Homo sapiens) (P04150 whole entry, looked up, the tested form may be a part): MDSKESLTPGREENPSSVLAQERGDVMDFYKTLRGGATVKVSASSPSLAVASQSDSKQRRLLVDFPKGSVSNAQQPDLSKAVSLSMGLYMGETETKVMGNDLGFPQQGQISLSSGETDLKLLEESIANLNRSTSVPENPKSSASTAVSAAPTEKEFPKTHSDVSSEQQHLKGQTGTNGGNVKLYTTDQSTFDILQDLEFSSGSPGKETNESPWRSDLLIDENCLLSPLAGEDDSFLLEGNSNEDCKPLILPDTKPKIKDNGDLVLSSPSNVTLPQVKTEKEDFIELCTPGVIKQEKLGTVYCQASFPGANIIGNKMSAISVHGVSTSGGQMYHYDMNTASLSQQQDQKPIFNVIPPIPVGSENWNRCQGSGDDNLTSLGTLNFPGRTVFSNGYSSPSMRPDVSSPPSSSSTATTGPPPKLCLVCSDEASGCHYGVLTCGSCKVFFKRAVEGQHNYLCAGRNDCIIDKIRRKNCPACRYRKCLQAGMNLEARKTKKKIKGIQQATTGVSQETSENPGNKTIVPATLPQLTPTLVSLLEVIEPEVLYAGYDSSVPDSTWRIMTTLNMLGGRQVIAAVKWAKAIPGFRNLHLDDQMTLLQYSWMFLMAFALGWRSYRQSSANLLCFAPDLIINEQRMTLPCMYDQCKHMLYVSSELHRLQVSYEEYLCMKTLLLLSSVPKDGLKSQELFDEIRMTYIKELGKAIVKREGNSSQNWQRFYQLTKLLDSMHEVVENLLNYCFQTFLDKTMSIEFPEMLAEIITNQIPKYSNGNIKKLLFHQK
Sequence of Muscarinic acetylcholine receptor M1 (Rattus norvegicus) (P08482 whole entry, looked up): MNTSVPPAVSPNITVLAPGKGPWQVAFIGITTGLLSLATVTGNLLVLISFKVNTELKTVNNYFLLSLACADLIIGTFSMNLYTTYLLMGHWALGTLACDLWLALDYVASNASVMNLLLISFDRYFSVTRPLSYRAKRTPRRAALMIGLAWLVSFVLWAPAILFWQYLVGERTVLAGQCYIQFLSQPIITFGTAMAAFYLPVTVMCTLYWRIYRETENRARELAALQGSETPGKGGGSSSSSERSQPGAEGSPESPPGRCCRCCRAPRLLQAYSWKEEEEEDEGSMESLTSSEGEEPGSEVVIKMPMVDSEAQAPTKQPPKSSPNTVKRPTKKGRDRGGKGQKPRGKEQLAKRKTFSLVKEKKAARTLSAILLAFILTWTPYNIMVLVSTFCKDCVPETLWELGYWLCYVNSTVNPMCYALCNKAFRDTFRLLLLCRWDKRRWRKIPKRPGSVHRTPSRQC
Sequence of 3',5'-cyclic-AMP phosphodiesterase 4B (Homo sapiens) (Q07343 whole entry, looked up): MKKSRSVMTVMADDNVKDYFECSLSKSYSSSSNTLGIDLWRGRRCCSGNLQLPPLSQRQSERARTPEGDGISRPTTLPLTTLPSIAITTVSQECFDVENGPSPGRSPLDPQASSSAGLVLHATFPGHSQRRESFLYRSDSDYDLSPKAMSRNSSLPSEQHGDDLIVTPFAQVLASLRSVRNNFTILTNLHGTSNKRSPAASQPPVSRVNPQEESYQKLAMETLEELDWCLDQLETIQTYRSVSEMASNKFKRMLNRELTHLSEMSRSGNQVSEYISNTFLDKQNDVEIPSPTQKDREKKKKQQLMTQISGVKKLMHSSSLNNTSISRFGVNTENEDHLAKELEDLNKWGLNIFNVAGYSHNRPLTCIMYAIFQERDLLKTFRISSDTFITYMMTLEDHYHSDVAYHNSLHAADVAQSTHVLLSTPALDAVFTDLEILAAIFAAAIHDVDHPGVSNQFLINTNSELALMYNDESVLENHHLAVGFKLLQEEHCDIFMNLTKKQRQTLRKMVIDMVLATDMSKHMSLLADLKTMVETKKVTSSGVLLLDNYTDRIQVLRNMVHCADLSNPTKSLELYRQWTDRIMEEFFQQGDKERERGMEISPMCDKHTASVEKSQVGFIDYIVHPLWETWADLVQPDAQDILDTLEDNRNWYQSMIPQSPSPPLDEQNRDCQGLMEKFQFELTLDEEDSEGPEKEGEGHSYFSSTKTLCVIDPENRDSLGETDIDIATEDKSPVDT
Sequence of Pyruvate kinase PKM (Homo sapiens) (P14618 whole entry, looked up): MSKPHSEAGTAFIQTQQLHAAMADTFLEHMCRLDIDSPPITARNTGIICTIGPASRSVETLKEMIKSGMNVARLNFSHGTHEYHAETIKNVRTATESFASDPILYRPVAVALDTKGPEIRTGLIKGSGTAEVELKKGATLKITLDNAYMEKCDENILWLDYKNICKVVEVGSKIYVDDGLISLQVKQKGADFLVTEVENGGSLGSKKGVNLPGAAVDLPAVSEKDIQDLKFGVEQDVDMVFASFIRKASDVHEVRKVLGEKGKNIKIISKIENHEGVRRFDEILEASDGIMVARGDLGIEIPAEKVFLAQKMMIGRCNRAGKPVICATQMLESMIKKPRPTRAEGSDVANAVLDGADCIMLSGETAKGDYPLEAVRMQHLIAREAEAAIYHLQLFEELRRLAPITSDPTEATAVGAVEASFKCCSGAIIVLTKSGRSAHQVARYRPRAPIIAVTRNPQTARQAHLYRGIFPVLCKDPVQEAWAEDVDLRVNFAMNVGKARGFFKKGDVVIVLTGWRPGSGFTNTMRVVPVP
Sequence of Alpha-galactosidase (Coffea arabica) (Q42656 whole entry, looked up): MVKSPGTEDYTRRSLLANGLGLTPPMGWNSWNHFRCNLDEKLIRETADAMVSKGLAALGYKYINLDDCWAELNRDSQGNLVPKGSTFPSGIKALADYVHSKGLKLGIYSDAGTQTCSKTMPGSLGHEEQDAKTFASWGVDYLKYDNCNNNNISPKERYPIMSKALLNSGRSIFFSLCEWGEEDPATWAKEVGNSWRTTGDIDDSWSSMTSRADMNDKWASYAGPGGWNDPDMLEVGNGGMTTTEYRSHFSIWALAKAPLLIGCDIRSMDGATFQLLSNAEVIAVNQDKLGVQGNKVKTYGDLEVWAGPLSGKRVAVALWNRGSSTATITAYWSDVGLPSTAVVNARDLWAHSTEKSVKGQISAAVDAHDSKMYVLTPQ
Sequence of Alpha-galactosidase A (Homo sapiens) (P06280 whole entry, looked up): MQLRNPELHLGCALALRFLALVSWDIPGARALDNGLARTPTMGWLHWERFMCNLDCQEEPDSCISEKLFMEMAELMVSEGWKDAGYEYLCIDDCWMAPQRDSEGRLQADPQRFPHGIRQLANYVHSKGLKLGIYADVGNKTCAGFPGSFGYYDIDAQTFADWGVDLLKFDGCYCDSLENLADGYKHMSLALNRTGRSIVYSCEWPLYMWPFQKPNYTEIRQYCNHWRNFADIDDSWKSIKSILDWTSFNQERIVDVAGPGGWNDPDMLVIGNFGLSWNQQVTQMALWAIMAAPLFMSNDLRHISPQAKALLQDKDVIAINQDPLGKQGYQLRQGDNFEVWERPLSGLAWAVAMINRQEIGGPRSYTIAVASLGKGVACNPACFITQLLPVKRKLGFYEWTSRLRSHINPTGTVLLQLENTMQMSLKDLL
Sequence of Guanine nucleotide-binding protein G(i) subunit alpha-1 (Homo sapiens) (P63096 whole entry, looked up): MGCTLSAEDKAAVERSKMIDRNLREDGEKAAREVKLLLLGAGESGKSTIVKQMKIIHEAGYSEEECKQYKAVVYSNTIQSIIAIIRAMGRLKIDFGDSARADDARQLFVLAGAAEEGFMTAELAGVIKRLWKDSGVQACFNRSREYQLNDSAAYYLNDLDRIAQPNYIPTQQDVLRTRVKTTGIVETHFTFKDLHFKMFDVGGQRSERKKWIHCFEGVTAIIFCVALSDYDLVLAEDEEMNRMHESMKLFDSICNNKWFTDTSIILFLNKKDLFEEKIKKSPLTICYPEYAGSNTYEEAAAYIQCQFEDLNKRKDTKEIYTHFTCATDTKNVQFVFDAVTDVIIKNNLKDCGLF

O[C@@H]1CCCC[C@H]1N1CCC(c2ccccc2)CC1
active: Potency [10] 14.1 µM
inactive: activity change, negative = inhibition [1] -6.58% [at 38 µM] | activity change, negative = inhibition [2] -6.89% [at 38 µM] | outcome [3] | Potency [4] > 46 µM | Potency [5] > 46 µM | outcome [6] | outcome [7] | Potency [8] | outcome [9] | Potency [11] | outcome [12] | outcome [13] | outcome [14] | outcome [15]

CC(C)(O)[C@H]1[C@H]2OC(=O)[C@@H]1[C@]1(O)C[C@H]3O[C@]34C(=O)O[C@H]2[C@]14C (tested in a mixture with another compound)
inactive: activity change, negative = inhibition [1] 5.02% [at 38 µM] | activity change, negative = inhibition [2] -0.245% [at 38 µM] | outcome [3] | Potency [5] > 46 µM | outcome [6] | outcome [7] | Potency [8] | Potency [11] | outcome [12] | outcome [13] | outcome [14] | outcome [15]

CN1C(=O)CN=C(c2ccc(Cl)cc2)c2cc(Cl)ccc21
inactive: activity change, negative = inhibition [1] 10.4% | outcome [3]

CCOC(=O)[C@@]1(C#N)[C@@H]2C=CC(C(N)=O)=CN2[C@@H](C(N)=O)[C@@H]1c1cccc(Cl)c1
inactive: activity change, negative = inhibition [1] -3.06% | outcome [3]

CC(C)n1cc2c3c(cccc31)[C@@H]1C[C@H](C(=O)O[C@@H](C)[C@H](C)O)CN(C)[C@H]1C2
inactive: activity change, negative = inhibition [1] 1.23% [at 38 µM] | activity change, negative = inhibition [2] -4.79% [at 38 µM] | Potency [5] > 46 µM | Potency [16] | outcome [9] | Potency [10] | outcome [12] | outcome [13] | outcome [14] | outcome [15]

CCOC(C(=O)OCC(O)CN(CC)CC)(c1ccccc1)c1ccccc1 (configuration not stated)
inactive: activity change, negative = inhibition [1] 4.62% | outcome [3] | Potency [4] > 20.6 µM

CN1C[C@@H](CNC(=O)OCc2ccccc2)C[C@H]2c3cccc4c3c(cn4C)C[C@@H]21
inactive: activity change, negative = inhibition [1] 29.6% [at 38 µM] | activity change, negative = inhibition [2] 0.446% [at 38 µM] | outcome [3] | Potency [4] > 46 µM | Potency [5] > 46 µM | outcome [6]

CC1(C)CC(=O)C(C=NCCN2CCN(C(=O)Cc3ccc(F)cc3)CC2)=C(O)C1
inactive: activity change, negative = inhibition [1] -0.912% | outcome [3]

C=CCN1CC[C@]23c4c5ccc(O)c4O[C@@H]2C(=O)CC[C@@]3(O)[C@H]1C5
inactive: activity change, negative = inhibition [1] 3.28% [at 38 µM] | activity change, negative = inhibition [2] -0.768% [at 38 µM] | outcome [3] | outcome [7] | Potency [8] | outcome [9] | outcome [12] | outcome [13] | outcome [14] | outcome [15]
